The assay concerns MDA-MB-468 breast. Nature of the assay: NCI-60 one-dose screen, 48 h (100 = growth as untreated, 0 = no growth, -100 = all killed). The note with it: 10 µM unless noted.

The text below walks through data of PubChem BioAssay (NCI).

The structures appear in SMILES notation. Values joined by “and” are separate entries in the source; they are usually repeats but may differ in a detail not shown here. Identical values can stand only once. This is part of a sample that, as a whole, favours compounds with a hit. Of some 83,000 tested, about 20% had one in any assay.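 Note: values are percent growth. 100 is the growth of untreated cells, values between 100 and 0 indicate rising inhibition; between -100 and 0 indicates cell death.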 A number with no mark means an inactive call. Active and inactive are the calls of the source. How the source made its calls: active means growth percent below 10; inactive means the rest.

For the compound `CN(C)CCCSc1ccccc1NC1=C(Cl)C(=O)C(Nc2ccccc2SCCCN(C)C)=C(Cl)C1=O`, the growth is -61.4% (active). Regarding `O=[N+]([O-])c1ccc(N=Nc2ccc(O)cc2O)cc1`, the growth was -4.48% (active).

Consider `CC(C)=CCC[C@](C)(O)[C@H]1CC[C@]2(C)[C@@H]1CC[C@@H]1[C@@]3(C)C/C(=C/c4ccc(Br)cc4)C(=O)C(C)(C)[C@@H]3CC[C@]12C`, for which the growth is 83.7%. To `COc1ccc(/C=N/Nc2nc(Nc3ccccc3)nc(Nc3ccc(S(N)(=O)=O)cc3)n2)cc1` belongs 76.3%; to `NNc1ncnc2c1ncn2C1OC(CO)C(O)C1O` (stereo unspecified), 58.8%. To `CCc1cccc2c1S/C(=C/c1ccc(Cl)cc1)C2=O` belongs 93.6%. To `CC(C)=CCc1c2c(c(O)c3c1O[C@]14C(=C[C@@H]5C[C@H]1C(C)(C)O[C@@]4(C/C=C(/C)C(=O)O)C5=O)C3=O)CC(O)C(C)(C)O2` (stereo partly specified) belongs -55.7% (active); to `C1CN(SSN2CCOCC2)CCO1`, -66.4% [100 µM] (active).

For the compound `NC(=O)c1cccc(-c2cc(C(N)=O)ccc2Cl)c1`, the growth is 53.4%. In the case of `O=C1OC(=O)C2C1CC=CC2c1ccccc1` (stereo unspecified), the growth is 93.3%. Turning to `Cn1ccnc1C(=O)/C=C/c1ccc(CC(=O)Nc2ccc(F)cc2)cc1`, the growth was -4.62% (active). Take `COc1cc(/C=C/C(=O)/C=C/c2cc(OC)c3c(c2OC)OCO3)c(OC)c2c1OCO2`: the growth is 23.1%.

With `CN1C(=O)C2(SCC(C(=O)NCc3ccccc3)N2C(=O)C2CCCCC2)c2ccccc21` (stereo unspecified), the growth was 98.2%.

Turning to `Cc1cccc2c1O/C(=C\c1ccc([N+](=O)[O-])o1)C2=O`, the growth was -58.1% (active). Regarding `O=C(CN1CCOCC1)Nc1ccc(Cn2nnc3c2C(=O)c2nnn(Cc4ccc(NC(=O)CN5CCOCC5)cc4)c2C3=O)cc1`, the growth was -61.7% (active). With `CCCOc1cc2ccccc2cc1C(=O)Nc1nc(NC)c2c(ccc3nccc32)[nH]1`, the growth was -59.7% (active). Consider `Cc1ccc(S(=O)(=O)N(CC[C@@H]2C[C@H]2c2cc3ccccc3o2)S(=O)(=O)c2ccc(C)cc2)cc1`, for which the growth is 80%.

On to `Cc1cc2nc(CS)[nH]c2cc1C`, for which the growth is 85.2%. For `Nc1ccccc1SC(CC(=O)c1ccccc1)c1cccc([N+](=O)[O-])c1` (stereo unspecified), the growth was 85.9% and 77.9%. For `CCOc1ccc(N=C(C)Nc2ccc(OCC)cc2)cc1`, the growth is 116%. To `Cc1cc(N2CCCCC2)nc(N2CCN(CC(=O)Nc3ccc4c(ccn4Cc4ccccc4)c3)CC2)n1` belongs 37.6%; to `NC(CSC(c1ccccc1)(c1ccccc1)c1cccc2ccccc12)C(=O)O` (stereo unspecified), 86%; to `C=C1CC[C@@H]2[C@](C)(COC(C)=O)[C@H](OC(C)=O)CC[C@@]2(C)[C@@H]1CC(Sc1ccccc1)C1=CCOC1=O` (stereo partly specified), -61.1% (active). Then `Cn1c([N+](=O)[O-])cnc1C=C1C(=O)c2ccccc2C1=O`, with 51.3%; and `Nc1cc(N)c(N)cc1N`, with 84.7%. `COc1cc(OC)cc(-c2n/c(=C\c3c(O)[nH]c4ccc(Cl)cc34)cc3c2=Nc2ccccc2-3)c1`: the growth was 98.1%. Turning to `CCN(CC)CCNC(=O)n1cc(-c2ccncc2)c(-c2ccc(Cl)c(OC)c2)n1`, the growth was 88.3%. Then `O=C(CCNC(=O)c1nc(-c2ccccc2)n(-c2ccc(Cl)cc2)n1)NO`, with 107%; and `OCCc1ccc(Cl)cc1`, with 103%; and `Cc1ccc(Cn2c(O)c(N=NC(=O)c3ccc(S(N)(=O)=O)cc3)c3ccccc32)cc1`, with 100%.

For the compound `COc1ccccc1NC1=C(Cl)C(=O)c2nc(C)ccc2C1=O`, the growth was -79.7% (active). To `O=C1C=C(OCC=C(Cl)Cl)C(=O)c2ccccc21` belongs 41.5%; to `Cc1c(C(N)=O)sc2c1c(=O)n(Cc1ccccc1)c1nnc(Nc3ccccc3)n21`, 108%; to `CN(Cc1cc(Cl)cc(Cl)c1O)Cc1cc(Cl)cc(Cl)c1O`, 36.5%. Then `CCN(CC)CCN1C(=O)c2c(c(C)c3c(oc4ccc(O)cc43)c2C)C1=O`, with 47.5%; and `O=C(C[C@@]1(O)C(=O)Nc2c(Cl)ccc(Cl)c21)c1ccc(C2CC2)cc1`, with -4.24% (active); and `O=C(Nc1ccccc1)Nc1nc2ccc([N+](=O)[O-])cc2[nH]1`, with 22.1%. Then `CCOC(=O)CSc1c([N+](=O)[O-])ncn1C`, with 91.1%; and `CCn1c2ccccc2c2cc(NC(=O)Nc3ccc([N+](=O)[O-])cc3C)ccc21`, with 7.62% (active). Take `OC(c1ccc(F)c(C(F)(F)F)c1)c1cnccc1NC1CCCCC1` (stereo unspecified): the growth is 9.9% (active). For `Fc1ccc(COc2ccc(Nc3ncnc4sc5c(c34)CCCC5)cc2)cc1`, the growth was 93.9%.
